Experimental data taken from PubChem BioAssay (NCATS).
Records with an inconclusive call do not appear. A call without a number means that no potency is given here. Where a structure was tested more than once in an assay, its records may differ in their call. Calls of active or inactive are those of the source. Unless noted, calls come from the whole dose curve; as a rule, active = well fitted curve in the direction sought with a large enough effect; inconclusive = small, poorly fitted or top-dose-only effect, or another doubt; inactive = no such curve, though single readings can be large; an effect the other way counts as inactive or inconclusive.

Tests used:
[1] = qHTS for Inhibitors of Plasmodium falciparum (DD2) proliferation (AID 504314);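 note: parasite DNA measured by SYBR Green fluorescence after red cell lysis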
Procedure, shortened: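 SYBR Green DNA-fluorescence growth assay: infected RBCs at 0.3% parasitemia, 2.5% hematocrit, 72 h compound exposure, 37C, 5% CO2; overnight lysis with dye at RT; normalized to 0.29 uM artemisinin and vehicle.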

[2] = qHTS for Inhibitors of Plasmodium falciparum (GB4) proliferation (AID 504315); note: nearly all actives have a fitted effect of over 50% in size
Procedure, shortened: (§1)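 Parasite growth measured as SYBR Green DNA fluorescence (ex 485, em 535 nm) after overnight lysis following 72 h culture at 37 °C, 0.3% parasitemia, 2.5% hematocrit. Values normalized against DMSO and 0.29 uM artemisinin controls, with plate-stack correction.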

[3] = qHTS for Inhibitors of Plasmodium falciparum (HB3) proliferation (AID 504318); note: nearly all actives have a fitted effect of over 60% in size; note: potency is the fitted concentration of half-maximal effect
Procedure, shortened: as §1

[4] = qHTS for Inhibitors of Plasmodium falciparum (CP250) proliferation (AID 504320)
Procedure, shortened: as §1

[5] = molecular target: Atrial natriuretic peptide receptor 1 (Homo sapiens) (UniProt P16066); assay: Natriuretic polypeptide receptor (hNpr1) antagonism - Pilot CMLD screen (AID 1347052; calls by dose curve;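 note: HEK293 cells with hNpr1 stimulated by hNppA peptide at 0.1 nM; cGMP level read as GloSensor luciferase luminescence after agonist stimulation; series mostly up to about 9.2 µM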)
[6] = molecular target: Cytochrome P450 3A4 (Homo sapiens) (UniProt P08684); assay: qHTS Assay for Inhibitors and Substrates of Cytochrome P450 3A4 (AID 884); note: series mostly up to about 57 µM; nearly all actives have a fitted effect of over 50% in size
Procedure, shortened: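 Luminescent readout of luciferin produced by CYP3A4 (20 nM) dealkylation of Luciferin-PPXE, 25 uM (its KM). NADPH-driven reaction ran 60 min at RT after 10 min compound preincubation; data scaled to 57 uM ketoconazole as 100% inhibition.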

[7] = molecular target: Cytochrome P450 2D6 (Homo sapiens) (UniProt P10635); assay: qHTS Assay for Inhibitors and Substrates of Cytochrome P450 2D6 (AID 891);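 note: luciferin methyl ether substrate demethylated by CYP2D6 with NADPH regeneration; nearly all actives have a fitted effect of over 60% in size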
Procedure, shortened: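 Luminescent read-out of luciferin formed by 5 nM human CYP2D6 demethylating 30 uM Luciferin-ME EGE (Km level) over 60 min at room temperature after NADPH regeneration addition. Data normalized to full inhibition by 1.43 uM quinidine.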

[8] = molecular target: Cytochrome P450 2C19 (Homo sapiens) (UniProt P33261); assay: qHTS Assay for Inhibitors and Substrates of Cytochrome P450 2C19 (AID 899); note: potency is the fitted concentration of half-maximal effect; nearly all actives have a fitted effect of over 60% in size
Procedure, shortened: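 5nM enzyme + 10uM Luciferin-H EGE (=KM), 50mM KPO4; cpd pin-transferred, 10 min 37C; NADPH regen, 60 min 37C; stopped w/ luciferin detection reagent, 20 min; luminescence. Normalized to 57uM ketoconazole (AC100).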

Atrial natriuretic peptide receptor 1 (Homo sapiens), sequence (P16066 whole entry, looked up): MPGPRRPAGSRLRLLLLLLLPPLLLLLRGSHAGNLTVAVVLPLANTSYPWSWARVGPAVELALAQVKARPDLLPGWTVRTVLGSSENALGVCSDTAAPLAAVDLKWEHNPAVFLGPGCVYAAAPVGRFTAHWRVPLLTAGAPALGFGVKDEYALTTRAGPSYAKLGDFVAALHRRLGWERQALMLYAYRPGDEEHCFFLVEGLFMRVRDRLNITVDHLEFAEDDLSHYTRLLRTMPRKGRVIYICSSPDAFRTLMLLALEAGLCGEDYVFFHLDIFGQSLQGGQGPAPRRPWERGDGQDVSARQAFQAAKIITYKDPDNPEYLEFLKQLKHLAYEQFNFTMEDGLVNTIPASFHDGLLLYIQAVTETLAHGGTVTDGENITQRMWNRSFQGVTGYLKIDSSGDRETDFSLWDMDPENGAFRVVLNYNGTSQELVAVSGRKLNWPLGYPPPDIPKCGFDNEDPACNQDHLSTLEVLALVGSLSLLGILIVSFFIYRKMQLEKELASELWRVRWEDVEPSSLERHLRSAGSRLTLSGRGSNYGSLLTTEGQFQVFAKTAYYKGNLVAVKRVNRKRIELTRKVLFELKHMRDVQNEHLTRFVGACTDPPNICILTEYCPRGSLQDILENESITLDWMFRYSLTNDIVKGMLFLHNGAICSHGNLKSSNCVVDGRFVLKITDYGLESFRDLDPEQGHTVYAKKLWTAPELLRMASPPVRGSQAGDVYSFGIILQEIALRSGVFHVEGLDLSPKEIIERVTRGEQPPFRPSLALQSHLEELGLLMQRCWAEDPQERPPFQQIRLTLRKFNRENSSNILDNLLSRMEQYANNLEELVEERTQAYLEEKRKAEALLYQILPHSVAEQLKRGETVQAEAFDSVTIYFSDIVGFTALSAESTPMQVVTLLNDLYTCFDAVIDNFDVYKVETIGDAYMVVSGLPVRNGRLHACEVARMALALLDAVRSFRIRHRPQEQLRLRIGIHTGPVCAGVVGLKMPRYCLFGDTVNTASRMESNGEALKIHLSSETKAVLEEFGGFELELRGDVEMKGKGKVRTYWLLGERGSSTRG
Cytochrome P450 2D6 (Homo sapiens), sequence (P10635 whole entry, looked up): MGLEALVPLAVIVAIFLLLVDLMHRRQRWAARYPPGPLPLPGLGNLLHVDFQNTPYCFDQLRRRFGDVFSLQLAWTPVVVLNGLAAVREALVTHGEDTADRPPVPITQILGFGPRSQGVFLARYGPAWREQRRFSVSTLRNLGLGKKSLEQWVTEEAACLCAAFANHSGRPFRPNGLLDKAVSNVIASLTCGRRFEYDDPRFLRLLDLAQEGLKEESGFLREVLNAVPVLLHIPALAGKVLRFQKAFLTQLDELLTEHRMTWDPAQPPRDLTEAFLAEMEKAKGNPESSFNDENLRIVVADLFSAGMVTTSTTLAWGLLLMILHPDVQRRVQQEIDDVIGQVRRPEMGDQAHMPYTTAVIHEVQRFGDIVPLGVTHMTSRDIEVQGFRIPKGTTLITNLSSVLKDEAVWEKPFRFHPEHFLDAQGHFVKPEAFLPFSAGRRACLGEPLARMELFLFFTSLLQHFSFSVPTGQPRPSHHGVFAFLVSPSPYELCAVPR
Cytochrome P450 3A4 (Homo sapiens), sequence (P08684 whole entry, looked up): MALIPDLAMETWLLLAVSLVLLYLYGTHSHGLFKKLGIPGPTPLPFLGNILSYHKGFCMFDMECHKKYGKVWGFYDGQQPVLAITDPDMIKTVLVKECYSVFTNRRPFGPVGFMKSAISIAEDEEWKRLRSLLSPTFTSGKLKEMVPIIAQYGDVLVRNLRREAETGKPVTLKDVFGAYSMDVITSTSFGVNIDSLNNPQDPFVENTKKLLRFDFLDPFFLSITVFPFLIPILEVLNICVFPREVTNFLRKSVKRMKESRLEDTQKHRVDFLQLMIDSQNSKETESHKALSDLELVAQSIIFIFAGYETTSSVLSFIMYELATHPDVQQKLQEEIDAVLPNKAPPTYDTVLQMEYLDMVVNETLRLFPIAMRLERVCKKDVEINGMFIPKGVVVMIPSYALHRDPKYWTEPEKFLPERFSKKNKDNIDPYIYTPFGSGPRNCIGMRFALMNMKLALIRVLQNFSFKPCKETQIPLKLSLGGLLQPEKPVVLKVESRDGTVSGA
Cytochrome P450 2C19 (Homo sapiens), sequence (P33261 whole entry, looked up): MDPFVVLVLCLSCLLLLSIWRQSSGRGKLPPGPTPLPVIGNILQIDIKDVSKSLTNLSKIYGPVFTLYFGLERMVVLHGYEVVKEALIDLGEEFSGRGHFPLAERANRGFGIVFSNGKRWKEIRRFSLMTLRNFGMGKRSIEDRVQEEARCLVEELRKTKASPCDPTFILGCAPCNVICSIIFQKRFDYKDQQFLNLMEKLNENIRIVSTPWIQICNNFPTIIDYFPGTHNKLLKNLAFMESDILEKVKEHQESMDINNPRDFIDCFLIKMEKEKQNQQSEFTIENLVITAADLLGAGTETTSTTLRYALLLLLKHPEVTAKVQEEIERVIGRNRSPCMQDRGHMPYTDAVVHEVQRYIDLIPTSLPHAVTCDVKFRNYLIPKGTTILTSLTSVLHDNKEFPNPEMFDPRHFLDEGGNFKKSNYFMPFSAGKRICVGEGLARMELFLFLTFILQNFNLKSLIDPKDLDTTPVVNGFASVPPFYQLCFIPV

| Structure (SMILES) | activity, negative = inhibition [1] | Potency [2] | Potency [3] | Potency [4] | Potency [5] | Potency [1] | activity change, negative = inhibition [6] | activity change, negative = inhibition [7] | Potency [8] |
| --- | --- | --- | --- | --- | --- | --- | --- | --- | --- |
| C[C@H]1Cc2c(-c3ccccc3)nc3c(c2CO1)CN(C(=O)NCc1ccco1)CC3 | 0.465% [at 1.12 µM] (inactive) | inactive | inactive | inactive | inactive | – | – | – | – |
| C=CC[C@@H]1C=C[C@H](ON=C(C)CCN2CCCCc3nc(C)c(C)cc32)[C@H](CO)O1 | – | inactive | inactive | inactive | inactive | inactive | – | – | – |
| CC(=O)C1=C(C)N(Cc2ccco2)C(=O)NC1c1ccccc1 (stereo not drawn) | – | inactive | inactive | inactive | inactive | inactive | – | – | – |
| CCCCC1=CC2=C(c3ccco3)C(=O)C(C)(OC(=O)c3ccc(OC)cc3)C(=O)C2=CN1CCCOC(C)C (stereo not drawn) | – | inactive | inactive | inactive | inactive | inactive | – | – | – |
| CCOC(=O)CCN1C(=O)[C@@H]2[C@H]3[C@H](O)[C@H](O)CC(=NOCC(C)C)[C@@H]3CC[C@H]2C1=O | – | inactive | inactive | inactive | inactive | inactive | – | – | – |
| CCN(CC)CCCN=C1NC(c2ccccc2)C(C(=O)OC)=C(C)N1CC (stereo not drawn) | – | inactive | inactive | inactive | inactive | inactive | – | – | – |
| COC(=O)C1=C(C(=O)OC)[C@@H]2Nc3ccccc3[C@@]23C[C@@H](C(=O)OC)N(C(=O)Nc2ccc(C(F)(F)F)cc2)C3=N1 | – | inactive | inactive | inactive | inactive | inactive | – | – | – |
| COc1ccc(C(=O)[C@]2(C)C=C(c3ccc(OC)cc3)[C@H](C)C2)cc1 | – | inactive | inactive | inactive | inactive | inactive | – | – | – |
| COC1=C[C@H](C(=O)NCCNC(C)=O)[C@H](C)[C@@H](c2ccccc2)CC1=O | – | inactive | inactive | inactive | inactive | inactive | – | – | – |
| CCCCC[C@]12Cc3cc(OC)c(OC)cc3[C@H](O1)c1c(cc(C)n(-c3ccccc3)c1=O)O2 | – | inactive | 2.94 µM (active) and inactive | inactive | inactive | inactive | – | – | – |
| COC(=O)C1=C(C(=O)OC)[C@@H]2N(C)c3ccccc3[C@@]23C[C@@H](C(=O)OC)N(C(=O)NCCBr)C3=N1 | – | inactive | inactive | inactive | inactive | inactive | – | – | – |
| CC(=O)c1ccc(OCc2ccccc2)c(C)c1O | – | inactive | inactive | inactive | inactive | inactive | -20.5% [at 11.4 µM] (inactive) | -4.53% [at 11.4 µM] (inactive) | 0.0501 µM (active) |
| COC(=O)CC=C[C@@H](C)[C@@H](C=NO[C@H](C)CN1CCCc2nc(C)c(C)cc21)N[S+](=O)([O-])c1ccc(C)cc1 | – | inactive | inactive | inactive | inactive | inactive | – | – | – |
| COC(=O)[C@H](COC(C)(C)C)NC(=O)O[C@@H]1C(=O)c2ccc(OC)cc2O[C@H]1c1cccc(C(F)(F)F)c1 | – | inactive | inactive | inactive | inactive | inactive | – | – | – |
